A number with no mark means an inactive call.
Test system: Madurella mycetomatis MM55
Test: percent growth relative to solvent control; higher = less inhibition, active = 20 or less
Settings: 100 µM; 7 days

| Compound | percent growth [%] |
| --- | --- |
| COc1ccccc1C(C)NCC(=O)Nc1cc(C(F)(F)F)ccc1Cl (stereo not given) | 28.7 |
| CCCNC(=O)N1CCC2(CC1)CC(=O)c1cc(C)ccc1O2 | 102 |
| Cc1cccc(NC(=O)c2cc(S(=O)(=O)N(C)c3ccc(F)cc3)ccc2Cl)n1 | 70 |
| CN(C(=O)c1cc2c(-c3cncnc3)cccc2[nH]1)c1ccccc1 | 51.3 |
| CC(=O)NC[C@H]1CN(c2ccc(N3CCSCC3)c(F)c2)C(=O)O1 | 94.5 |
| O=C(NCc1nnc2n1CCCCC2)c1ccc(-c2ccc(F)cc2)o1 | 87.7 |
| Cc1cc(C)cc(COc2ccc3c(C)c(CCC(=O)O)c(=O)oc3c2C)c1 | 84.8 |
| O=C(C1CCN(c2nnnn2-c2ccccc2)CC1)N1CCc2ccccc2C1 | 56.4 |
| CNC1C(OC2C(OC3C(O)C(O)C(NC(=N)N)C(O)C3NC(=N)N)OC(C)C2(O)C=O)OC(CO)C(O)C1O (stereo not given) | 119 |
| CNc1snc(C)c1C(=O)NCCOc1ccc(OC)cc1 | 92.2 |
| Cc1cc(Cl)ccc1NC(=O)CCc1ccc(S(=O)(=O)NCC(C)C)cc1 | 91.1 |
| Clc1ccc(CN2CCN(C3=NCCN3)CC2)cc1Cl | 122 |
| FC(F)(F)c1cnc(Sc2nnc(-c3ccncc3)o2)c(Cl)c1 | 82.4 |
| CS(=O)(=O)N1CCC(Cn2nc(Cc3cccc4ccccc34)c3c(N)ncnc32)CC1 | 92.8 |
| CCCS(=O)(=O)N1CCC(CO)(Cc2ccccc2C(F)(F)F)CC1 | 37.4 |

Source: the supplement of paper PMC5940239
